In the library only some 2.4% were active in any assay of this set; here they are far more common.
NSD2 HMT inh: NSD2 histone methyltransferase inhibitors, primary screen, biochemical, AlphaScreen, single concentration, set 2. Histone-lysine N-methyltransferase NSD2 (Homo sapiens), O96028. NSD2 peptide methylation, 120 min. inhibition, % at 12.5 µM. hit rate 0.54% among 310,000. AID 743445, 2014
Target sequence (O96028 whole entry, looked up): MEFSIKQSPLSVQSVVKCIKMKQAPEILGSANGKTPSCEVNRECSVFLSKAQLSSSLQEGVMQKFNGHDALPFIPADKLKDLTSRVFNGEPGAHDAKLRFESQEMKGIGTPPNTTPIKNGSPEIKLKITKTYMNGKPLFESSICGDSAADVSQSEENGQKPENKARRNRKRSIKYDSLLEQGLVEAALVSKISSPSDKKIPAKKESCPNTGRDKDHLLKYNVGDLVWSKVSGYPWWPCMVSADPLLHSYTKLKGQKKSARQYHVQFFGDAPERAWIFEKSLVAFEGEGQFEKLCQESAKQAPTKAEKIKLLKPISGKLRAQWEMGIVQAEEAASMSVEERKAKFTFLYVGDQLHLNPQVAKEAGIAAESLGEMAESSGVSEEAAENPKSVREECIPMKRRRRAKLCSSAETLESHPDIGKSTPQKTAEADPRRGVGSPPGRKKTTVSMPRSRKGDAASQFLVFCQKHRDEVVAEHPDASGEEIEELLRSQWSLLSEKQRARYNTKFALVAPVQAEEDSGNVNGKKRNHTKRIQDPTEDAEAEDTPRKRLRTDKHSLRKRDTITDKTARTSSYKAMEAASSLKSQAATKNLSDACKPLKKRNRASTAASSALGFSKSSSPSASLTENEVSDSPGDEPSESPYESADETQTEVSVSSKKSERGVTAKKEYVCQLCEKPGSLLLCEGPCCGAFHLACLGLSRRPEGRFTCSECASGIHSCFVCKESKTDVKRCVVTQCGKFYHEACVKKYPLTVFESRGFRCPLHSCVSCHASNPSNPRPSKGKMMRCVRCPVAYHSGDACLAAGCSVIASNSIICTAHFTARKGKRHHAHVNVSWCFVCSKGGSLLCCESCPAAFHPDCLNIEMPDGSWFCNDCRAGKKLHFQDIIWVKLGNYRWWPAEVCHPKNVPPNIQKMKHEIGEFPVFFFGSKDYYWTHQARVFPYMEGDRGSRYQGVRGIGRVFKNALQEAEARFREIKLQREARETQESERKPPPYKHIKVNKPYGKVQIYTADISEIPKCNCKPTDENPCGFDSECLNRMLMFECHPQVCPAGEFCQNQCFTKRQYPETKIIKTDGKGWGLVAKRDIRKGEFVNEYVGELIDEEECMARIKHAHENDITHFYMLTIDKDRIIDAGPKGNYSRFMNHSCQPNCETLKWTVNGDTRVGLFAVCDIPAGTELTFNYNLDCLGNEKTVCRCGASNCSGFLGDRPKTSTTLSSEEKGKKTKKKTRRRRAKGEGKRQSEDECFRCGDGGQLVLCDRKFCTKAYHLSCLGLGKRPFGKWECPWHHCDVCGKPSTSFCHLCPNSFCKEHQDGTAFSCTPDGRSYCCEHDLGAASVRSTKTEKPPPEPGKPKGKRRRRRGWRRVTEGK
Wnt act: Wnt/beta-catenin pathway activators, primary screen, cell-based, plate reader, single point. Wnt/beta-catenin reporter cell assay, activator. AID 743398, 2014. hit rate 1.2% among 300,000. activation, % at 9.35 µM; in the data active = activation above about 30%, passing the limit was not always enough
INS-1E GSIS act: GLuc luminescence reporter in INS-1E cells, primary screen for activators of glucose-dependent secretion of insulin. INS-1E GLuc reporter insulin secretion, 2-3 h. activation, % at 16.6 µM. hit rate 0.61% among 370,000. AID 743287, 2014;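 active = lowest replicate activation of at least 40%, so every replicate reaches that level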
Dyrk1A ADPGlo: rat Dyrk1A kinase inhibitors, primary screen, biochemical, single point, plate reader; Dual specificity tyrosine-phosphorylation-regulated kinase 1A (Rattus norvegicus), Q63470; ADP-Glo luminescence, NFATc1 peptide; inhibition, % at 12.5 µM; hit rate 0.43% among 310,000; AID 504441, 2011
MITF act: activators of MITF-driven TRPM1 promoter reporter, primary screen, cell-based, SK-MEL-5, luciferase, single point. activation, % at 12.5 µM. hit rate 0.75% among 300,000. SK-MEL-5 TRPM1-promoter luciferase, 24 h; % of positive control, neutral wells = 0;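 active = mean activation of at least 80% with every replicate also reaching 80%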
miR-122 sensor: miR-122 Renilla sensor signal increase in Huh7, primary screen, miR-122 inhibitor project, cell-based, single point, plate reader; AID 602342, 2012; activation (reporter increase), % at 12.5 µM; Huh7 miR-122 Renilla luciferase sensor, 48 h; neutral wells = 0, positive control = 100; hit rate 0.3% among 340,000;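 active = mean replicate activation score at least 90 and every replicate individually at or above 90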;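 also: higher luciferase means less miR-122 activity so hits act as miR-122 inhibitors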
Alpha artifact: AlphaScreen signal interference with preloaded methylated product, dose response, artefact control for NSD2 inhibitor project, biochemical, cherry-picked samples | shares compounds with NSD2 HMT inh | AlphaScreen artifact counterscreen, preloaded methylated H4 peptide | AC35, µM (titrated, usually from 10 µM) | hit rate 9.4% among 1,500 | AID 1053174, 2014; call rule not given here
Large screens that a line does not name were inactive (follow-up assays come after a bar, where shown). Rule as the data show it, unless noted: active = inhibition above about 50%; inactive = the rest.

CCOC(=O)Nc1ccc(=O)n(Cc2c(Cl)cccc2Cl)c1	NSD2 HMT inh 85 (no result: Wnt act, INS-1E GSIS act, MITF act) | Alpha artifact inactive
O=C(CN1CCOCC1)Nc1ccc(Oc2ccccc2)cc1	NSD2 HMT inh 53 (no result: Wnt act, INS-1E GSIS act) | Alpha artifact inactive
CNCc1cc(Br)c(OCC(=O)Nc2ccccc2OC)c(OC)c1	NSD2 HMT inh 73 (no result: miR-122 sensor) | Alpha artifact inactive
Cc1ccc(CC(=O)Nc2nncs2)cc1	NSD2 HMT inh 57 (no result: MITF act) | Alpha artifact inactive
C[C@@H]1CN([C@@H](C)CO)C(=O)c2cc(NC(=O)c3ccccc3)ccc2O[C@@H](C)CCCCO[C@@H]1CN(C)C(=O)Cc1ccccc1	none (no result: NSD2 HMT inh, Wnt act, Dyrk1A ADPGlo, MITF act)
COc1ccc2c3c(n(C)c2c1)[C@H](CO)N(C(C)=O)CC31CN(Cc2cccnc2)C1	none (no result: NSD2 HMT inh, Wnt act, Dyrk1A ADPGlo, MITF act, miR-122 sensor)
CCOc1ncccc1C(=O)Nc1ccc2c(C)cc(=O)oc2c1	none (no result: INS-1E GSIS act)
CC1CN(Cc2c(O)ccc3c(=O)c(-c4ccccc4Cl)coc23)CC(C)O1 (centres undefined)	NSD2 HMT inh 60.5 (no result: Dyrk1A ADPGlo) | Alpha artifact inactive
O=C(NCc1ccccn1)C(=O)Nc1ccccc1	none
C[C@H](CO)N1C[C@H](C)[C@H](CN(C)Cc2ccc(Cl)c(Cl)c2)Oc2c(NC(=O)c3nc4ccccc4s3)cccc2C1=O	none (no result: NSD2 HMT inh, Wnt act, Dyrk1A ADPGlo, MITF act)
COCCCNc1nc2nonc2nc1N1CCN2CCCC2C1 (centres undefined)	none
CCN1CCc2nc3ccccc3c(C(=O)Nc3ccc(NC(C)=O)cc3)c2C1	NSD2 HMT inh 59 | Alpha artifact inactive
Cc1cc(NC(=O)c2cccnc2Cl)ccc1NC(=O)c1cc2ccccc2o1	none
COc1cccc(NC(=O)c2ccc3c(c2)OCCO3)c1	NSD2 HMT inh 113, Wnt act inconclusive | Alpha artifact inactive
O=C(/C=C/c1ccccc1)NC(=S)Nc1ccc(N2CCOCC2)c(Cl)c1	none
CCC(=O)N1C[C@H](C)[C@H](OC)CN(C)C(=O)c2cc(NC(=O)Nc3cccc(F)c3)ccc2OC[C@H]1C	none (no result: NSD2 HMT inh, Wnt act, Dyrk1A ADPGlo, MITF act)
CCOC(=O)C1=C(C)N=c2s/c(=C\c3ccc(OCC(=O)O)cc3)c(=O)n2C1c1ccccc1OC (centres undefined)	none
COc1ccc(-n2nc(C(=O)NCC(=O)N3CCN(c4ccc(F)cc4)CC3)c3ccccc3c2=O)c(OC)c1	none
CC(C)NC(=O)CN(C(=O)CCC(=O)Nc1nccs1)c1ccc2c(c1)OCO2	none
CC1(C)Cc2c(C#N)c(N)n(-c3ccccc3)c(=S)c2CO1	none (no result: MITF act)
CCCN1C=CC(=C2C(=O)c3ccccc3C2=O)C=C1	none (no result: Wnt act, INS-1E GSIS act)
O=C(c1cc(-c2ccc(Cl)cc2)n(-c2ccc(Cl)cc2)n1)N1CCOCC1	NSD2 HMT inh 58 (no result: Wnt act) | Alpha artifact inactive
CCCNC(=O)[C@H]1[C@H](CO)[C@H]2Cn3c(ccc(-c4ccc(OC)cc4)c3=O)[C@H]2N1CCC	none (no result: NSD2 HMT inh, Wnt act, Dyrk1A ADPGlo, MITF act)
COC(=O)c1ccc(NC(=O)c2ccc(NS(=O)(=O)c3cccc4cccnc34)cc2)cc1	none (no result: Wnt act, INS-1E GSIS act, miR-122 sensor)
CCOC(=O)C(CCCP(=O)(c1ccccc1)c1ccccc1)(NC(C)=O)C(=O)OCC	NSD2 HMT inh 60 (no result: MITF act) | Alpha artifact inactive
Cc1ccc(S(=O)(=O)N[C@@H]2CC[C@H](CC(=O)N3CCc4ccccc4C3)O[C@H]2CO)cc1	none (no result: NSD2 HMT inh, Wnt act, Dyrk1A ADPGlo, MITF act)
CCCCc1nc2cc(C(=O)N3CCC(O)CC3)ccc2o1	NSD2 HMT inh 66 | Alpha artifact inactive

Compound activity from PubChem.
